From PubChem BioAssay (Tox21)
“And” between values parts separate entries of the source, which are not always exact repeats. Identical values can stand only once. Results filed as inconclusive are left out. The source made the active and inactive calls. Calls come from the whole dose curve; as a rule, active = well fitted curve in the direction sought with a large enough effect in the repeat runs; inconclusive = weak or mixed curves; inactive = no such curve, though single readings can be large; an effect the other way counts as inactive or inconclusive.

Tests used:
[1] = A CellTox Green Cytotoxicity Assay to monitor cytotoxicity in HEK293 cells - 40 hour (AID 1224871); note: nearly all actives have a fitted effect of over 45% in size
Outline: (§1)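 HEK293 cells, 600/well, were preincubated 5 hours and then exposed to compounds at 37 C for up to 40 hours. A cell-impermeant cyanine dye staining dead-cell DNA was read by fluorescence at 0, 8, 16, 24, 32 and 40 h time points.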

[2] = qHTS RealTime-Glo MT Cell Viability Assay in HEK293 cells - 16 hour (AID 1224872); note: nearly all actives have a fitted effect of over 50% in size; for activity change, negative = cytotoxicity: top concentration of the series differs between compounds
Outline: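 Reads taken at 0, 8, 16, 24, 32 and 40 h from the same wells. HEK293 cells (600/well) carried RealTime-Glo reagents from seeding, with compound added after a 5 h settle at 37 C.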

[3] = qHTS RealTime-Glo MT Cell Viability Assay in HepG2 cells - 8 hour (AID 1224873); note: nearly all actives have a fitted effect of over 55% in size
Outline: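 HepG2 cells (600/well) mixed with RealTime-Glo MT reagent, settled 5 h at 37 C/5% CO2 before compound addition. Nonlytic NanoLuc luminescence from viable-cell prosubstrate reduction read repeatedly during 40 h treatment at 37 C.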

[4] = A CellTox Green Cytotoxicity Assay to monitor cytotoxicity in HEK293 cells - 24 hour (AID 1224875); note: nearly all actives have a fitted effect of over 45% in size; for activity change: series mostly up to about 77 µM
Outline: as §1

[5] = A CellTox Green Cytotoxicity Assay to monitor cytotoxicity in HepG2 cells - 16 hour (AID 1224876); note: nearly all actives have a fitted effect of over 45% in size
Outline: (§2)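 HepG2 cells, 600/well, preincubated 5 h with CellTox Green dye, then exposed to Tox21 compounds in DMSO at 37 C for up to 40 h. Dead-cell DNA fluorescence read at the indicated time point.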

[6] = qHTS RealTime-Glo MT Cell Viability Assay in HepG2 cells - 32 hour (AID 1224877); note: nearly all actives have a fitted effect of over 55% in size
Outline: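 HepG2 suspension premixed with RealTime-Glo reagents is plated at 600 cells per well and left 5 h at 37 C/5% CO2. Compounds in DMSO then go in, and bioluminescence reflecting viable cell number is recorded over 40 h.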

[7] = A CellTox Green Cytotoxicity Assay to monitor cytotoxicity in HepG2 cells - 24 hour (AID 1224878); note: nearly all actives have a fitted effect of over 45% in size
Outline: as §2

[8] = A CellTox Green Cytotoxicity Assay to monitor cytotoxicity in HepG2 cells - 40 hour (AID 1224879); note: nearly all actives have a fitted effect of over 40% in size
Outline: as §2

[9] = qHTS RealTime-Glo MT Cell Viability Assay in HEK293 cells - 0 hour (AID 1224880); note: nearly all actives have a fitted effect of over 45% in size; for activity change, negative = cytotoxicity: top concentration of the series differs between compounds
Outline: (§3)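 600 cells/well were plated with the nonlytic NanoLuc/prosubstrate reagent, pre-incubated 5 h, then given 23 nL of compound in DMSO. Incubation at 37 C for 40 h, with luminescence from viable-cell-reduced substrate read repeatedly from 0 h.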

[10] = qHTS RealTime-Glo MT Cell Viability Assay in HEK293 cells - 40 hour (AID 1224874); conditions: RealTime-Glo luminescence; max response: active compounds read low; note: nearly all actives have a fitted effect of over 50% in size
Outline: as §3
% is set by controls: 0 for no effect and ±100 for the full control effect; potency is the fitted concentration of half-maximal effect.

CN
inactive: Potency [1] | Potency [2] | Potency [3] | Potency [4] | Potency [5] | Potency [6] | Potency [7] | Potency [8] | Potency [9]

CCN(CC)C(=O)N[C@@H]1C=C2c3cccc4[nH]cc(c34)C[C@@H]2N(C)C1
inactive: Potency [1] | Potency [2] | Potency [3] | Potency [4] | Potency [5] | Potency [6] | Potency [7] | Potency [8] | Potency [9]

O=[N+]([O-])c1ccccc1-c1ccccc1
inactive: Potency [1] | Potency [2] | max response [10] 4.62% | Potency [4] | Potency [5] | Potency [6] | Potency [7] | Potency [8] | Potency [9]

O=c1[nH]c(Cl)c(Cl)cc1Cl
inactive: Potency [1] | Potency [2] | max response [10] 0.811% | Potency [4] | Potency [5] | Potency [6] | Potency [7] | Potency [8] | Potency [9]

CNC(=O)O/N=C(\C)C(C)S(C)(=O)=O (stereo unspecified)
inactive: Potency [1] | Potency [2] | Potency [3] | Potency [4] | Potency [5] | Potency [6] | Potency [9]

CCCCCCCc1ccc(O)cc1
inactive: Potency [6] | Potency [9]
active: Potency [1] 43.6 µM | Potency [2] 11 µM | Potency [10] 21.9 µM | Potency [4] 43.6 µM | Potency [5] 21.9 µM | Potency [7] 21.9 µM | Potency [8] 21.9 µM

CC(Cc1ccc2c(c1)OCO2)NO (stereo unspecified)
inactive: Potency [1] | Potency [2] | Potency [3] | Potency [5] | Potency [6] | Potency [7] | Potency [8] | Potency [9]

NC1CCC(CC2CCC(N)CC2)CC1 (stereo unspecified)
inactive: Potency [1] | Potency [2] | Potency [3] | Potency [5] | Potency [6] | Potency [7] | Potency [8] | Potency [9]

C=Cc1cccc(CCl)c1
inactive: Potency [1] | Potency [2] | max response [10] 4.68% | Potency [4] | Potency [5] | Potency [6] | Potency [7] | Potency [8] | Potency [9]

Cc1ccccc1OP(=O)(Oc1ccccc1C)Oc1ccccc1C
inactive: Potency [1] | Potency [2] | Potency [3] | Potency [4] | Potency [5] | Potency [7] | Potency [8] | Potency [9]

BrCCCBr
inactive: Potency [1] | Potency [2] | max response [10] 6.85% | Potency [4] | Potency [5] | Potency [6] | Potency [7] | Potency [8] | Potency [9]

Clc1ccc(C2(Cn3cncn3)OCCO2)c(Cl)c1
inactive: Potency [1] | Potency [2] | Potency [3] | Potency [4] | Potency [6] | Potency [7] | Potency [8] | Potency [9]

Oc1ccc(Cl)c(Cl)c1
inactive: Potency [1] | Potency [2] | max response [10] -18.2% | Potency [4] | Potency [5] | Potency [6] | Potency [7] | Potency [8]

Cc1ccn2nc(S(=O)(=O)Nc3c(F)cccc3F)nc2n1
inactive: Potency [1] | Potency [2] | max response [10] 12.5% | Potency [4] | Potency [5] | Potency [6] | Potency [7] | Potency [8] | Potency [9]

CCCCc1ccccc1
inactive: Potency [1] | Potency [2] | max response [10] -16% | Potency [4] | Potency [5] | Potency [6] | Potency [7] | Potency [8] | Potency [9]

CN1[C@@H]2CC[C@H]1CC(O)C2 (stereo partly specified)
inactive: Potency [1] | Potency [2] | Potency [3] | Potency [4] | Potency [5] | Potency [7] | Potency [8] | Potency [9]

[C-]1=CC=CC1.[Cl][Zr+2][Cl].c1cc[cH-]c1
inactive: Potency [1] | Potency [2] | Potency [3] | Potency [5] | Potency [7] | Potency [8] | Potency [9]

Clc1c(Cl)c(Cl)c(Cl)c(Cl)c1Cl
inactive: cytotoxicity increase [1] -20.6% [at 6.97 µM] | activity change, negative = cytotoxicity [2] 3.93% [at 6.97 µM] | max response [10] 8.77% | activity change [4] -16.1% [at 6.97 µM, active compounds read high] | cytotoxicity increase [5] 0.26% [at 6.97 µM] | cytotoxicity [7] 0.224% [at 6.97 µM] | cytotoxicity increase [8] -0.205% [at 6.97 µM] | activity change, negative = cytotoxicity [9] 2.6% [at 6.97 µM]

CC[C@]1(O)CC[C@H]2[C@@H]3CCC4=CCCC[C@@H]4[C@H]3CC[C@@]21C
inactive: Potency [1] | Potency [2] | Potency [3] | Potency [4] | Potency [5] | Potency [6] | Potency [7] | Potency [9]
active: Potency [8] 23.9 µM

CCC(C)c1cccc(C(C)CC)c1O (stereo unspecified)
inactive: Potency [2] | max response [10] -7.36% | Potency [6] | Potency [9]
active: Potency [1] 27.5 µM | Potency [4] 38.9 µM | Potency [5] 17.4 µM | Potency [7] 19.5 µM | Potency [8] 19.5 µM

CCC[CH2][Sn]([CH2]CCC)([CH2]CCC)[CH2]CCC
active: Potency [1] 12.3 µM | Potency [2] 9.77 µM | Potency [10] 7.76 µM | Potency [4] 17.4 µM | Potency [5] 17.4 µM | Potency [6] 4.9 µM | Potency [7] 13.8 µM | Potency [8] 11 µM

CO/N=C(/C1=NOCCO1)c1ccccc1Oc1ncnc(Oc2ccccc2Cl)c1F
inactive: Potency [1] | Potency [2] | Potency [3] | Potency [4] | Potency [5] | Potency [7] | Potency [8] | Potency [9]

[F][Sn]([c]1ccccc1)([c]1ccccc1)[c]1ccccc1
inactive: Potency [9]
active: Potency [1] 1.55 µM | Potency [2] 0.549 µM | Potency [3] 1.74 µM | Potency [5] 1.74 µM | Potency [6] 0.347 µM | Potency [7] 2.19 µM | Potency [8] 0.692 µM

Nc1nc(N)c(N)c(N)n1
inactive: Potency [2] | Potency [3] | Potency [6] | Potency [9]
active: Potency [1] 49.2 µM | Potency [5] 55.2 µM | Potency [7] 55.2 µM | Potency [8] 55.2 µM

ClC1=C(Cl)[C@]2(Cl)[C@H]3[C@H]([C@@H]4C=C[C@H]3C4)[C@@]1(Cl)C2(Cl)Cl
inactive: Potency [9]
active: Potency [1] 54.9 µM and 49 µM | Potency [2] 43.6 µM and 38.9 µM | Potency [10] 48.9 µM and 43.6 µM | Potency [4] 48.9 µM and 49 µM | Potency [5] 54.9 µM | Potency [7] 54.9 µM | Potency [8] 54.9 µM

CCOP(=O)(OCC)Oc1cc(C)nc(C(C)C)n1
inactive: Potency [1] | Potency [2] | max response [10] 1.52% | Potency [4] | Potency [5] | Potency [6] | Potency [7] | Potency [8] | Potency [9]

O=[N+]([O-])[O-].[Tl+]
inactive: Potency [1] | Potency [2] | Potency [3] | Potency [4] | Potency [6] | Potency [7] | Potency [8] | Potency [9]

CCOP(=S)(OCC)Oc1cc(C)nc(N(CC)CC)n1
inactive: Potency [1] | Potency [2] | Potency [3] | Potency [4] | Potency [6] | Potency [7] | Potency [8] | Potency [9]

CCN1CCC2(CC1)COc1cc3c(cc12)N(C(=O)c1ccc(-c2ccc(-c4nnc(C)o4)cc2C)cc1)CC3
active: Potency [1] 40.3 µM | Potency [2] 18 µM | Potency [10] 11.3 µM | Potency [4] 50.7 µM | Potency [5] 50.7 µM | Potency [6] 45.2 µM | Potency [8] 45.2 µM | Potency [9] 25.4 µM

O=C(NC(=O)c1c(F)cccc1F)Nc1ccc(Oc2ccc(C(F)(F)F)cc2Cl)cc1F
inactive: Potency [1] | Potency [4] | Potency [5] | Potency [6] | Potency [7] | Potency [8] | Potency [9]
active: Potency [2] 24.5 µM | Potency [10] 43.6 µM

C#CCO
inactive: Potency [1] | Potency [2] | Potency [3] | Potency [5] | Potency [7] | Potency [8] | Potency [9]

CCCCn1cc[n+](C)c1.[Cl][Fe-]([Cl])([Cl])[Cl]
inactive: Potency [1] | Potency [2] | Potency [3] | Potency [4] | Potency [5] | Potency [7] | Potency [8] | Potency [9]

C=C(C)C(=O)[O][Sn]([CH2]CCC)([CH2]CCC)[CH2]CCC
inactive: Potency [9]
active: Potency [1] 0.436 µM | Potency [2] 0.389 µM | Potency [3] 0.616 µM | Potency [4] 2.19 µM | Potency [5] 0.49 µM | Potency [6] 0.245 µM | Potency [7] 0.616 µM | Potency [8] 0.389 µM

COP(=S)(OC)Oc1nc(Cl)c(Cl)cc1Cl
inactive: Potency [1] | Potency [2] | Potency [3] | Potency [6] | Potency [7] | Potency [8] | Potency [9]

N#Cc1sc2c(=O)c3ccccc3c(=O)c=2sc1C#N
active: Potency [1] 15.5 µM | Potency [2] 11 µM | Potency [10] 17.4 µM | Potency [4] 21.9 µM | Potency [5] 17.4 µM | Potency [6] 11 µM | Potency [7] 12.3 µM | Potency [8] 13.8 µM | Potency [9] 7.76 µM
